Test results: PubChem BioAssay (NCI)
This is part of a sample that, as a whole, favours compounds with a hit. Of some 83,000 tested, about 20% had one in any assay.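 Cell lines were cultured in 96-well plates, exposed to a single compound concentration, and assessed for percent growth 48 hours later.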 Unmarked numbers belong to inactive results. Active and inactive are the calls of the source. The calls were made as follows: active = growth percent below 10; inactive = the rest.

tested on: M14 melanoma; experiment: NCI-60 one-dose screen, 48 h (100 = growth as untreated, 0 = no growth, -100 = all killed); settings: 10 µM unless noted

Compound	growth
O=C(Nc1ncc(Cc2ccccc2)s1)c1sc2ccccc2c1Cl	11.1%
Cc1ccccc1N1CCN(C(=S)c2ccccc2)CC1	101%
CC(C)(C)c1ccc(S(=O)(=O)Oc2ccc(-c3sc4cc(OS(=O)(=O)c5ccc(C(C)(C)C)cc5)ccc4c3C(=O)c3ccc(OCCN4CCCCC4)cc3)cc2)cc1	99.2%
CCn1cc(C(=O)N/N=C/c2ccccc2)c(=O)c2cc(F)c(N3CCNC(C)C3)c(F)c21 (stereo unspecified)	-49.7% (active)
COC1/C=C/OC2(C)Oc3c(C)c(O)c4c(O)c(c(/C=N/N(c5ccccc5)c5ccccc5)c(O)c4c3C2=O)NC(=O)C(C)=C/C=C/C(C)C(O)C(C)C(O)C(C)C(OC(C)=O)C1C (stereo unspecified)	95.7%
CS(=O)(=O)c1ccc(-c2nc3ccccc3n2CC(=O)N/N=C/c2ccccc2)cc1	90.4%
CC(=O)O[C@H]1CC[C@]2(C)[C@H]3CC=C4[C@@H]5CC(C)(C)CC[C@]5(C(=O)N5CCN(CCC#N)CC5)CC[C@@]4(C)[C@]3(C)CC[C@H]2C1(C)C	35.7%
C[N+]1=C(/C=C/c2ccccc2Cl)C(C)(C)c2ccccc21	97.8%
COC(=O)/C=C1/SC(=Nc2ccc(F)cc2)N(CCc2c[nH]c3ccc(O)cc23)C1=O	40.1%
Cc1c2ccccc2nc2cc3c(cc12)[C@H]1CC[C@]2(C)C(=O)CC[C@H]2[C@@H]1CC3	102%
O=C(/C=C/C12c3ccccc3C(c3ccccc31)C1C(=O)NC(=O)C12)c1ccco1 (stereo unspecified)	46.6%
